RORgamma inh – qHTS for inhibitors of ROR gamma transcriptional activity; Potency, µM (highest dose often 53.6 µM), for the others: at the top dose activity change, negative = inhibition, hits mostly inhibitors; AID 2551, 2010; Drosophila S2 Gal4-RORgamma UAS-luciferase reporter, 20 h; Nuclear receptor ROR-gamma (Mus musculus), P51450; 310,000 compounds, 5.4% hits; further: on the % scale 0 is the no-effect control and ±100 the full control effect; nearly all actives have a fitted effect of over 60% in size
Target sequence (P51450 whole entry, looked up, the tested form may be a part): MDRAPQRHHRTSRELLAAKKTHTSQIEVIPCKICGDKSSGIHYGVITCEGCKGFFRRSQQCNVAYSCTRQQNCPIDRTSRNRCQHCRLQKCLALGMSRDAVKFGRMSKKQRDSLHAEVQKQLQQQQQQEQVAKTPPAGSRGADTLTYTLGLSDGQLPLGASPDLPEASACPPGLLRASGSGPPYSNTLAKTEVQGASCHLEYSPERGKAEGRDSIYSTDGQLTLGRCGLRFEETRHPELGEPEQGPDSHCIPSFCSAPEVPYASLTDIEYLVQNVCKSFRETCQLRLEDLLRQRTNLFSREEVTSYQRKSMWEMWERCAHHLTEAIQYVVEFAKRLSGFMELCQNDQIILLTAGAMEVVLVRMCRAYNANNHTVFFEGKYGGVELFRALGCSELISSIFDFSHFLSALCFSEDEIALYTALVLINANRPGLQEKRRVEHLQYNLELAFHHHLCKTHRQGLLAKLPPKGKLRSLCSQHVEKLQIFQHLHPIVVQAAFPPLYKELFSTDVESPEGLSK
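Stably transfected Drosophila Schneider cells are the test system, with ROR gamma fused to Gal4 and luciferase under UAS control; luminescence is read after 20 hr of 700 uM copper sulfate induction at ambient temperature.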
ATXN viability – Viability Counterscreen for Primary qHTS for Inhibitors of ATXN expression. Potency, µM (doses to about 56.7 µM), most hits filed as cytotoxic. AID 651635, 2014. 400,000 compounds, 0.49% hits. S2 cells (HEK-293 line with an ATXN2-luciferase reporter) viability, CellTiter-Fluor protease fluorescence, 24 h; further: nearly all actives have a fitted effect of over 40% in size
TGFb SMAD3 inh – qHTS for Inhibitors of TGF-b; HepG2 CAGA-GFP TGF-b/SMAD3 reporter, GFP fluorescence, 18 h; TGF-beta stimulated, 500 pg/mL final; Potency, µM (highest dose often 46.1 µM), for inactives: top-dose activity, negative = inhibition, actives largely listed as inhibitors; 410,000 compounds, 1.2% hits; AID 588855, 2011; further: on the % scale 0 is the no-effect control and ±100 the full control effect; nearly all actives have a fitted effect of over 65% in size
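TGF-beta reporter screen: HEPG2 CAGA-GFP, 1% FBS, 500 pg/mL TGF-beta final, 18 h; per-cell GFP summed per well; curves fitted and categorized by class.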
VP16 counter – VP16 counterscreen qHTS for inhibitors of ROR gamma transcriptional activity. Drosophila S2 Gal4-VP16 UAS-luciferase, luminescence, 20 h. Potency, µM (highest dose often 53.6 µM), for inactives: at the top dose activity, negative = inhibition, most hits filed as inhibitors. 310,000 compounds, 3.5% hits. AID 2546, 2010;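 further: Gal4-VP16 expression switched on by copper sulfate through the metallothionein promoter; on the % scale 0 is the no-effect control and ±100 the full control effect; nearly all actives have a fitted effect of over 50% in size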
HepG2 tox – qHTS for Inhibitors of TGF-b: Cytotox Counterscreen; HepG2 CAGA-GFP viability, ATP luminescence, 18 h; AID 588856, 2011; Potency, µM (doses to about 46.1 µM), for the others: at the top dose activity change, negative = cytotoxicity, hits mostly cytotoxic; 410,000 compounds, 0.76% hits
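HepG2 CAGA-GFP cells (1000/well, DMEM with 1% FBS) received compound, then TGF-beta at 500 pg/mL final, and were incubated 18 hours at 37 degrees C. Viability was read by CellTiter-Glo luminescence. Media-only wells were set as complete cell-killing and DMSO as no toxicity.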
ATXN2 expr inh – Primary qHTS for Inhibitors of ATXN expression; 360,000 compounds, 0.72% hits; HEK-293 ATXN2-luciferase reporter, luminescence, 24 h; Potency, µM (top dose mostly 57 µM), inactives show top-dose activity change, negative = inhibition, usual class: inhibitors; further: on the % scale 0 is the no-effect control and ±100 the full control effect; nearly all actives have a fitted effect of over 55% in size
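qHTS (up to 57 uM final) was run with 24 h compound exposure of reporter cells at 37 °C. Each well was multiplexed: SteadyGlo luminescence measured ATXN2-luciferase expression after a fluorogenic Gly-Phe-AFC viability readout (25 uM final).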
The depositor's hits bear a star; i = inactive; ? = inconclusive; . = not tested or not shown; ! = a repeat was not active; [ ] = remark or other dose. Shown are actives, neighbours in structure and some others; about 6.3% of the full set was active somewhere. The call rests on the fitted dose curve; in most records, active means well fitted curve in the direction sought with a large enough effect; inconclusive means small, poorly fitted or top-dose-only effect, or another doubt; inactive means no such curve, though single readings can be large; an effect the other way counts as inactive or inconclusive. Potency means the concentration at half of the fitted maximal effect.

SMILES	RORgamma inh	ATXN viability	TGFb SMAD3 inh	VP16 counter	HepG2 tox	ATXN2 expr inh
O=C1C2C3C=CC(CO)(O3)C2C(=O)N1c1ccccc1-c1ccccc1 (configuration not stated)	1.8µM*	?	13µM*	2.2µM*	13µM*	?
COc1ccccc1-c1cn(-c2ccccc2)c(=S)[nH]1	2.8µM*	i	-2%	5.6µM*	14%	7%
CCOc1cc(NC(=O)c2ccccc2OC)c(OCC)cc1NC(=O)c1ccccc1	27%	i	-1%	-16%	7%	-7%
O=C(NNC1=C(C(=O)C(F)(F)F)CCC1)c1ccccc1Cl	5.6µM*	?	-1%	6.3µM*	-39%	?
CCN(CC)CCNCc1cc(Br)ccc1OCC(=O)NCc1ccccc1	22%	i	0%	-1%	-20%	.
Cc1cccc(/C=C/C(=O)c2ccc(NC3=NCCCS3)cc2)c1	0%[10 µM]	10µM*	?	11%	-95%	.
CCN(CC)CCCNC(=O)c1ccc2c(Cl)c3c(nc2c1)CCCC3	-26%	20µM*!	13µM*	-3%	1.6µM*!	28µM*
CCOC(=O)N1CCN(C(=O)c2ccc3c(=O)n(CCc4ccccc4)c(=S)[nH]c3c2)CC1	7.1µM*	i	-18%	0%	-34%	-5%
COc1ccc(NC(=O)N(C)[C@H]2C[C@H]3c4[nH]c5ccc(-c6cccc(C)c6)cc5c4CCN3C[C@H]2[C@H](C)O)cc1	.	.	?	.	-121%	25µM*
Nc1ccc(-c2nc3c(ccc4ccccc43)[nH]2)cc1	0.89µM*	i	-11%	?	-14%	.
CCCSCCCNC(=O)c1ccc2nc(Cc3ccccc3)oc2c1	.	?	?	.	-24%	?
COc1cccc(/C=C/C(=O)Nc2ccc3c(c2)OCCO3)c1OC	1.1µM*	i	14%	?	-29%	-1%
COc1ccc2cc(/C(C)=N/NC(=O)C3CC3)ccc2c1	-21%	i	-1%	-4%	2%	26%
COc1ccc(N2CCN(Cc3nc4ccccc4n3C)CC2)cc1	13µM*	i	-21%	2%	5%	-11%
CCCCCS(=O)(=O)c1oc(-c2cccs2)nc1S(=O)(=O)c1ccc(C)cc1	.	.	7.9µM*	.	-104%	.
Cc1cccc(OCCn2nnc3sc4c(c3c2=O)CCCC4)c1	.	i	2%	.	-22%	26%
Cc1ccc(C(=O)C(=O)O)cc1C	.	i	.	.	.	2%
O=C(/C=C/NNC(=O)c1ccc(Cl)cc1)c1ccccc1	11µM*	i	-17%	?	-12%	.
Cc1cc(NC(=O)Cc2ccccc2)c2ccccc2n1	?	i	-32%	3.2µM*	-31%	-29%
Cc1noc(-c2ccc(Cl)cc2)c1C(=O)O/N=C(\N)c1ccc(C(C)(C)C)cc1	7.1µM*	?	?	7.9µM*	-95%	?
O=C(O)[C@H]1CN[C@H](C(=O)O)C1	-6%	.	.	5%	.	.
COc1ccc(CCN(Cc2ccccn2)C(=S)Nc2ccccc2F)cc1OC	13µM*	i	-4%	-4%[10 µM]	3%	3%
N#CCN(C(=O)COC(=O)CCCNC(=O)c1ccc(Cl)cc1)c1ccccc1	.	i	-8%	.	-11%	-8%
COc1ccc(CC2=C(O)c3ccccc3C(=O)C2=O)cc1	?	i	-12%	-26%	-2%	-7%
Cc1cc(C)c2oc(-c3cccc(NC(=O)COc4ccccc4Cl)c3C)nc2c1	.	i	9%	.	-5%	11%
SMILES	RORgamma inh	ATXN viability	TGFb SMAD3 inh	VP16 counter	HepG2 tox	ATXN2 expr inh
N/C(Cn1cncn1)=N\NC(=O)c1ccc(Cl)cc1Cl	?	i	11%	?	0%	-12%
CC1=C(C(=O)Nc2ccc(CC(=O)NCc3ccc(OC(C)C)cc3)cc2)SCCO1	-11%	i	?	-14%	-8%	.
Cc1ccc(CNC(=O)c2nnn(Cc3ccc(F)cc3)c2N)cc1	.	i	-6%	.	-35%	-6%
C/C(=N\NC(=O)C1CCCC1)c1ccc(NC(=O)C(F)(F)F)cc1	.	i	11µM*	.	-94%	9%
CC(C)CCNC(=O)Nc1ccc2c(c1)N(C)C(=O)c1ccccc1S2	.	35µM*	22µM*	.	-60%	?
Cc1ccc(S(=O)(=O)Nc2ccccc2-c2ccccc2NS(=O)(=O)c2ccc(C)cc2)cc1	3%	i	?	-24%	-32%	0%
O=C(OCCF)N1CCN(/[N+]([O-])=N/Oc2ccc([N+](=O)[O-])cc2[N+](=O)[O-])CC1	.	.	8.9µM*	.	20µM*	.
CC1(C(=O)NS(=O)(=O)C2CC2)CCCN(C(=O)Cc2ccc3ccccc3c2)C1 (configuration not stated)	.	i	20%	.	0%	4%
Cc1ccc2oc(-c3cccc(NC(=S)NC(=O)/C=C/c4ccco4)c3)nc2c1	3.5µM*	i	?	10µM*	-11%	36%
O=C(Nc1ccc(F)cc1F)C1CCCN1S(=O)(=O)c1cccc2nsnc12 (configuration not stated)	-38%	i	16µM*	0%	2%	-12%
O=[N+]([O-])c1cccc(C2CC(c3ccccc3)=NN2c2ccccc2)c1 (configuration not stated)	?	.	-25%	3%	-4%	-12%
Cc1ccc2[nH]cc(C(c3ccccc3)c3ccc(C)s3)c2c1 (configuration not stated)	.	?	13µM*	.	11µM*	?
Cc1cccc(CSCCNC(=S)Nc2ccccc2)c1	5.6µM*	i	-12%	5.6µM*	-29%	8%
CO/N=C/C(NC(=O)c1ccc(C(F)(F)F)cc1)C(=O)OC (configuration not stated)	36%	i	-8%	-7%	6%	-7%
Cc1ccccc1CNC(=O)C1CCN(c2nnc(-n3c(C)ccc3C)s2)CC1	.	.	.	.	-47%	.
CC(C)Sc1n[nH]c2nc3c(c(=O)n12)C1(CCCC1)Cc1ccccc1-3	11µM*	.	.	-10%	.	.
